Experimental findings from PubChem BioAssay (NCATS) are described below.

Records with an inconclusive call do not appear. Unmarked numbers belong to inactive results. Activity calls are given as the source filed them. Calls come from the whole dose curve; as a rule, active = well fitted curve in the direction sought with a large enough effect; inconclusive = small, poorly fitted or top-dose-only effect, or another doubt; inactive = no such curve, though single readings can be large; an effect the other way counts as inactive or inconclusive.

The target in assay [1] is Rap guanine nucleotide exchange factor 3 (Homo sapiens) (UniProt O95398). In words: Confirmatory qHTS for antagonist of cAMP-regulated guanine nucleotide exchange factor 3 (EPAC1) (AID 1645880).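 For activity, negative = inhibition: plate controls were DMSO only for no effect and full effect of the ATA control for full effect.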 Note: nearly all actives have a fitted effect of over 55% in size. Note: potency is the fitted concentration of half-maximal effect. The settings on record: EPAC1 Rap1B-BODIPY-GDP exchange, fluorescence; activity, negative = inhibition: at 115 µM (top of the series). The method in brief: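 Released BODIPY-GDP fluoresces less than Rap1-bound BODIPY-GDP; the signal is followed at 480/540 nm at 5-min intervals over 30 min, after 5 min at room temperature. Reactions contain 100 nM EPAC1, 250 nM RAP1B-BODIPY-GDP and 50 uM GDP; results are normalized to ATA and DMSO.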
(In general: In qHTS, concentration-response curves come from the screen itself.)

Assay [2] has the same target. The experiment in a line: Confirmatory qHTS for agonist of cAMP-regulated guanine nucleotide exchange factor 3 (EPAC1) (AID 1645881).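 Note: EPAC1 catalysed release of BODIPY-GDP from Rap1B seen as fluorescence loss; 100% = effect of cAMP agonist control; nearly all actives have a fitted effect of over 75% in size.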
For assay [3], the target named is Rap guanine nucleotide exchange factor 4 (Homo sapiens) (UniProt Q8WZA2). In words: Confirmatory qHTS for agonist of cAMP-regulated guanine nucleotide exchange factor 4 (EPAC2) (AID 1645884).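 Note: nucleotide exchange releases bodipy-GDP from Rap1 and this lowers its fluorescence; % is set by controls: 0 for no effect and ±100 for the full control effect; nearly all actives have a fitted effect of over 65% in size.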
Assay [4] has the same target. In words: Confirmatory qHTS for antagonist of cAMP-regulated guanine nucleotide exchange factor 4 (EPAC2) (AID 1645885). Note: nearly all actives have a fitted effect of over 25% in size. Note: potency is the fitted concentration of half-maximal effect.
For assay [5], the target named is Rap guanine nucleotide exchange factor 3 (Homo sapiens) (UniProt O95398). In words: Counterscreen qHTS for agonist of cAMP-regulated guanine nucleotide exchange factor 3 (EPAC1) (AID 1645889). Note: % of control where 0% means no effect; nearly all actives have a fitted effect of over 40% in size. Put shortly:
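Rap1B-BODIPY-GDP 250 nM + GDP 50 uM; cpds 7-pt, final 9.74 nM–152 uM (activator mode) or from 7.32 nM upwards (inhibitor mode); RT; FI 480/540 nm at 5 and 30 min, then ± cAMP, reread.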
(The purpose of a counterscreen is to sort out artefacts and off-target activity.)

Rap guanine nucleotide exchange factor 3 (Homo sapiens), sequence (O95398 whole entry, looked up): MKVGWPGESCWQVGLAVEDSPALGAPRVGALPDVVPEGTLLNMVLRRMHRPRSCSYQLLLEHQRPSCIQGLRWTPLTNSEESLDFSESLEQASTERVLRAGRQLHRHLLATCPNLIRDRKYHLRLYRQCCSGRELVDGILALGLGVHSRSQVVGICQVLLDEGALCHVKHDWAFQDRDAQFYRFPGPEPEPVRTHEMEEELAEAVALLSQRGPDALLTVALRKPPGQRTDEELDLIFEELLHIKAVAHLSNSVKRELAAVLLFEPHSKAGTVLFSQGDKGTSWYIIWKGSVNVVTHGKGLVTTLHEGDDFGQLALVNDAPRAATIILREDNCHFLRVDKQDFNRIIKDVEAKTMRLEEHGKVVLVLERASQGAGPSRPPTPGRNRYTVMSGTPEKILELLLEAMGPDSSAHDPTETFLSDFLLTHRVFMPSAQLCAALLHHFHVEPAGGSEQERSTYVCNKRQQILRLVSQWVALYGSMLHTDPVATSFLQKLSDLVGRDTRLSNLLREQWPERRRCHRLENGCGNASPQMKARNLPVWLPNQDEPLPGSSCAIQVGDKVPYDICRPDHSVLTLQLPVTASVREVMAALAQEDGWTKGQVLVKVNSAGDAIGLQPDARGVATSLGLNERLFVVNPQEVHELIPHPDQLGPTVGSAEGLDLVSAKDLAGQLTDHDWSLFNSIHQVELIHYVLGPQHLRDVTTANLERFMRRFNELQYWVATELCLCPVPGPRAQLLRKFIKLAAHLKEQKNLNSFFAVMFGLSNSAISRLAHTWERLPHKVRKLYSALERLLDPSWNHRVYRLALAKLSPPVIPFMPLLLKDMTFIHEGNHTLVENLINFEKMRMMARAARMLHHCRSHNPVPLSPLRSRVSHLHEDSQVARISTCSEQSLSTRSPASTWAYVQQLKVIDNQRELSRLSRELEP
Rap guanine nucleotide exchange factor 4 (Homo sapiens), sequence (Q8WZA2 whole entry, looked up): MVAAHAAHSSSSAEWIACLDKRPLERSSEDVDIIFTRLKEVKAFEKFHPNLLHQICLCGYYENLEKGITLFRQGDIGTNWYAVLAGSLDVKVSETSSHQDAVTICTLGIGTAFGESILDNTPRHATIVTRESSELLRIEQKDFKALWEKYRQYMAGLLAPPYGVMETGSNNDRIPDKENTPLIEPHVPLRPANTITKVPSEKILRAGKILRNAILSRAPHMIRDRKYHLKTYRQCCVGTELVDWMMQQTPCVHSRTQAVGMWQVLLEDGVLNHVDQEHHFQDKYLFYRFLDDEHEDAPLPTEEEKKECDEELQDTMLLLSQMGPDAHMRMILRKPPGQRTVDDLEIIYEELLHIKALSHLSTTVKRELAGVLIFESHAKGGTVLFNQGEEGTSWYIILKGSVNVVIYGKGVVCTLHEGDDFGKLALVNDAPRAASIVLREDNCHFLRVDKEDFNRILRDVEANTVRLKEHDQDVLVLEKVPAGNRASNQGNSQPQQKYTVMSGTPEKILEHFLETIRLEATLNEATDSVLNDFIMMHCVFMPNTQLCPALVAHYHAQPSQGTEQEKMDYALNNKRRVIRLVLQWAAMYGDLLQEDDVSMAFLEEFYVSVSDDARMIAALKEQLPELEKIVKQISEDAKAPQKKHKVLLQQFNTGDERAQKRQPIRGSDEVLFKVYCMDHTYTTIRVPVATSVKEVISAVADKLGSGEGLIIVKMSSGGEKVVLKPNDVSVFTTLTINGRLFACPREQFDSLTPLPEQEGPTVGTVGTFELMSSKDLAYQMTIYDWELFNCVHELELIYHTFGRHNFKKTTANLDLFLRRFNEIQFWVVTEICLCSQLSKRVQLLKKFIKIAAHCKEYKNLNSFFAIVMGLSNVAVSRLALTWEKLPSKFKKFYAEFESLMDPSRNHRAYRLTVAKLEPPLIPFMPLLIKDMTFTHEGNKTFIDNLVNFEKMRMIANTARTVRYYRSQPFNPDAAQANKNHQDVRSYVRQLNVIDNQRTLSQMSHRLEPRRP

Regarding `Brc1ccc(N/N=C(/N=Nc2nn[nH]n2)c2ccccc2)cc1`, the Potency in assay [1] was 33.8 µM (active). The Potency entry in assay [2], in assay [3], in assay [4] and in assay [5] was “inactive” each time.
For the compound `CCCCCn1c(CCNC(=O)c2cccc(C)c2)nc2ccccc21`, the Potency entry in assay [1], in assay [2], in assay [3], in assay [4] and in assay [5] was “inactive” in each case.
As to `Cc1ccc(C)c(NC(=O)COC(=O)COc2cccc3c2OC(C)(C)C3)c1`, the Potency result in assay [1], in assay [2] and in assay [4] was “inactive” throughout. Besides, the activation is -3.91% [at 17.1 µM, percent relative to cAMP agonist control] in assay [3] and 3.82% [at 30.8 µM] in assay [5].
On to `CCc1ccc([C@@H]2CC=C(C(=O)O)[C@H](c3ccc(C(C)(C)C)cc3)N2S(=O)(=O)c2ccc(C)cc2)cc1`, for which the Potency in assay [1] and in assay [4] was 37.9 µM (active) each time. Besides, the Potency result in assay [2], in assay [3] and in assay [5] was “inactive” each time.
As for `Cc1ccc(C)c(CSc2nnc(C)n3c2cc2sccc23)c1`, the Potency entry in assay [1], in assay [2], in assay [3], in assay [4] and in assay [5] was “inactive” throughout.
Take `COC(=O)CSc1ncnc2scc(-c3ccccc3)c12`: the Potency result in assay [1], in assay [2] and in assay [4] was “inactive” in each case. In addition, the activation in assay [3] is -0.952% [at 17.1 µM, percent relative to cAMP agonist control]; in assay [5] it was 5.38% [at 30.8 µM].
Regarding `CCOc1ccc(/C=C2\SC(=S)N(NS(=O)(=O)c3ccc(C)cc3)C2=O)cc1OC`, the Potency in assay [1] is 56.2 µM (active). Also, the Potency entry in assay [2] and in assay [4] was “inactive” each time. Also, the activation is 5.33% [at 17.1 µM, percent relative to cAMP agonist control] in assay [3] and -1.1% [at 30.8 µM] in assay [5].
Consider `CCCOc1ccc(/C(O)=C2/C(=O)C(=O)N(c3ccccn3)C2c2ccc(OC)cc2)cc1C` (stereo not given), for which, in assay [1], the Potency is 33.8 µM (active). Also, the Potency entry in assay [2], in assay [3], in assay [4] and in assay [5] was “inactive” in each case.
As to `CC1CC1c1ccc(/C=C(\C#N)C(=O)Nc2ccc(Cl)cc2)o1` (stereo not given), the Potency result in assay [1], in assay [2], in assay [3], in assay [4] and in assay [5] was “inactive” in each case.
Regarding `Cc1cc2ccccn2c1C(=O)c1cccc(F)c1`, the Potency result in assay [1], in assay [2], in assay [3], in assay [4] and in assay [5] was “inactive” throughout.
With `CN1/C(=C/C=C/c2n(C)c3cc([N+](=O)[O-])c([N+](=O)[O-])cc3[n+]2C)C(C)(C)c2ccccc21`, the figures for the Potency in assay [1] and in assay [4] were 30.1 µM (active) and 42.6 µM (active), respectively. Further, the Potency result in assay [2], in assay [3] and in assay [5] was “inactive” throughout.
Regarding `CC(=O)/C(C#N)=C1\NC(=O)C(Cc2cc(Cl)ccc2Cl)S1` (stereo not given), the Potency in assay [1] is 44.7 µM (active). Further, the Potency entry in assay [2] and in assay [4] was “inactive” throughout. The activation in assay [3] was 4.95% [at 17.1 µM, percent relative to cAMP agonist control]; in assay [5] it was 2.87% [at 30.8 µM].
As for `CCOc1ccc2oc(C(=O)N(C)CC(=O)Nc3ccc(OCC)c(OCC)c3)c(C)c2c1`, the Potency entry in assay [1], in assay [2], in assay [3], in assay [4] and in assay [5] was “inactive” throughout.
For `O=S(=O)(Nc1nc2ccccc2nc1Nc1cccc(S(=O)(=O)N2CCCCC2)c1)c1ccccc1`, the Potency in assay [1] is 56.2 µM (active). Also, the Potency result in assay [2] and in assay [4] was “inactive” throughout. Also, the activation in assay [3] was 6.04% [at 17.1 µM, percent relative to cAMP agonist control]; in assay [5] it was 25.8% [at 30.8 µM].
Regarding `Cn1cc([C@]2(O)C(=O)Nc3ccc(OC(F)(F)F)cc32)c2ccccc21`, the Potency result in assay [1], in assay [2] and in assay [4] was “inactive” throughout. The activation is 14.8% [at 17.1 µM, percent relative to cAMP agonist control] in assay [3] and 32.2% [at 30.8 µM] in assay [5].
Regarding `O=C(C1CC1)N1CCN(c2ccc([N+](=O)[O-])cc2-n2cccc2)CC1`, the Potency entry in assay [1], in assay [2] and in assay [4] was “inactive” each time. Besides, the activation was 4.17% [at 17.1 µM, percent relative to cAMP agonist control] in assay [3] and 6.18% [at 30.8 µM] in assay [5].
In the case of `COC(=O)Cc1c(C)c2ccc(OC(=O)c3ccco3)cc2oc1=O`, the Potency result in assay [1], in assay [2] and in assay [4] was “inactive” in each case. For the same compound, the activation was 7.89% [at 17.1 µM, percent relative to cAMP agonist control] in assay [3] and 4.06% [at 30.8 µM] in assay [5].
`Cc1ccc(S(=O)(=O)NC2CC(=O)N(c3ccc4c(c3)OCCO4)C2)cc1` (stereo not given): the Potency entry in assay [1], in assay [2] and in assay [4] was “inactive” each time. Besides, the activation in assay [3] is 3.34% [at 17.1 µM, percent relative to cAMP agonist control]; in assay [5], 22.6% [at 30.8 µM].
Regarding `CCC1=NN(C(=O)c2ccc(Br)cc2)C(O)(c2ccccc2)C1` (stereo not given), the Potency entry in assay [1], in assay [2] and in assay [4] was “inactive” in each case. The activation in assay [3] is 2.89% [at 17.1 µM, percent relative to cAMP agonist control]; in assay [5], 19.8% [at 30.8 µM].
Take `O=C(NCCS(=O)(=O)N1CCc2ccccc2C1)c1ccccc1`: the Potency result in assay [1], in assay [2], in assay [3], in assay [4] and in assay [5] was “inactive” throughout.
On to `C=CCN(CC=C)C(=O)COn1nnc2ccc(S(=O)(=O)N3CCOCC3)cc21`, for which the Potency entry in assay [1], in assay [2], in assay [3], in assay [4] and in assay [5] was “inactive” throughout.
Turning to `CCOC(=O)N1c2ccccc2Sc2ccccc21`, the Potency result in assay [1], in assay [2] and in assay [4] was “inactive” throughout. Moreover, the activation in assay [3] is 4.1% [at 17.1 µM, percent relative to cAMP agonist control]; in assay [5], 15.6% [at 30.8 µM].
